Prostate diff = activators of LNCaP prostate cell differentiation, primary screen, flow cytometry side scatter; 0.56% of 24,000 active; side scatter shift, % at 10 µM; 4 d; AID 795, 2007;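 active = side scatter shift above 30%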;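 also: androgen-responsive LNCaP prostate cancer cells in charcoal-stripped serum medium; percent of cells past a gate set so DMSO wells show 10% shift; higher shift means more granular cells and more differentiation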
FPRL1 ligand = human FPRL1 ligands by binding competition, primary screen, cell-based, FPR counter-screen, flow cytometry; 0.3% of 24,000 active; FPRL1-expressing cells, fluorescent ligand binding inhibition; N-formyl peptide receptor 2 (Homo sapiens), P25090; inhibition, % (concentration not given with the values);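 also: 0% = buffer alone and 100% = receptor blocker peptide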
FPR binder = human FPR ligands by binding competition, primary screen, cell-based, FPRL1 counter-screen, flow cytometry; 0.74% of 24,000 active; FPR-expressing cells, fluorescent ligand binding; fMet-Leu-Phe receptor (Homo sapiens), P21462; inhibition, % (no concentration beside the values);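 also: 0% = buffer wells and 100% = receptor blocker peptide wells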
Target sequence (P21462 whole entry, looked up): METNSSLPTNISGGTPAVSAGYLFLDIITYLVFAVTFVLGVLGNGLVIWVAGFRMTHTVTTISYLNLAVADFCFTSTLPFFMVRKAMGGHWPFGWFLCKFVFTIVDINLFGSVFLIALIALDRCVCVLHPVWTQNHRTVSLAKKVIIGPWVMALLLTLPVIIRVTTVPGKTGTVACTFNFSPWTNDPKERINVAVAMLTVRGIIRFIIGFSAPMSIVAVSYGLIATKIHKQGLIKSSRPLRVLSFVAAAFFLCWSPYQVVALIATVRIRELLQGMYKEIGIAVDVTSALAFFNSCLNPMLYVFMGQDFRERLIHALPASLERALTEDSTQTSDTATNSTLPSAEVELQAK
The depositor's hits bear a star; . = no result given. Compounds with a hit are over-represented: about 1.7% of the library has one in this group of screens. Rule as the data show it, unless noted: active = inhibition above about 30%; inconclusive = no clear call, values can overlap the other calls; inactive = below that.

SMILES	Prostate diff	FPRL1 ligand	FPR binder
CCCCNC(=O)CCCCCNS(=O)(=O)c1ccc(OC)cc1	3	-7	-5
CC1CCCN(C(=O)C2CCN(S(=O)(=O)c3cccc4cccnc34)CC2)C1 (stereo unspecified)	9	1	3
COC(=O)c1[nH]c(C)c(/C(O)=C2\C(=O)C(=O)N(CCN3CCOCC3)C2c2ccccc2OC)c1C (stereo unspecified)	.	14	4
COc1cc(C2C(C(=O)c3ccco3)=C(O)C(=O)N2CCc2ccccc2)ccc1O (stereo unspecified)	.	-2	63*
Cc1[nH]n2c(=O)c(C#N)c(-c3ccccc3)nc2c1-c1ccccc1	.	-8	90*
COc1ccc(S(=O)(=O)Cc2ccc(C(=O)NCc3ccc(F)cc3)o2)cc1	2	-6	2
CCOc1ccc(/C(O)=C2/C(=O)C(=O)N(CC3CCCO3)C2c2ccco2)cc1 (stereo unspecified)	.	26	48*
CCN(CCNC(=O)C1CCN(Cc2nc(-c3ccc(Cl)cc3)oc2C)CC1)c1ccccc1	66*	-2	4
O=C(NCCN1CCOCC1)NC1(C(F)(F)F)Oc2ccc(Cl)cc2O1 (stereo unspecified)	13	-7	66*
CCOc1cc(C2C(C(=O)c3ccc(C)o3)=C(O)C(=O)N2CCc2ccccc2)ccc1O (stereo unspecified)	.	-9	90*
Cc1[nH]n2c(=O)c3c(nc2c1-c1ccccc1)CCC3	.	-3	40*
COc1ccc(CCNS(=O)(=O)c2cccc(C(=O)O)c2)cc1OC	4	2	6
CCc1ccc(-c2nc(CN3CCC(C(=O)NCCN(CC)c4ccccc4)CC3)c(C)o2)cc1	32*	15	0
O=c1c2c(nc3c(-c4ccccc4)c[nH]n13)CCCC2	.	1	6
CCN(CCNC(=O)C1CCN(Cc2nc(-c3cccc(Cl)c3)oc2C)CC1)c1ccccc1	24	14	10
CCOc1cccc2cc(-c3nnc(NCc4ccco4)s3)c(=O)oc12	9	4	14
COCCCNC(=O)C1CCN(C(=O)Nc2ccc(Cl)cc2)CC1	2	2	2
CCCCn1c(NC(=O)CC)c(C#N)c2nc3ccccc3nc21	8	-1	48*
CN1CCCCCC1=NC1=C(C#N)CCCC1	1	-1	-3
CCOC(=O)N1CCC(Nc2c(N3CCN(c4cccc(C(F)(F)F)c4)CC3)c(=O)c2=O)CC1	4	-3	1
COC(=O)c1[nH]c(C)c(/C(O)=C2\C(=O)C(=O)N(CCN3CCOCC3)C2c2cccs2)c1C (stereo unspecified)	5	1	54*
CCOc1ccc(-c2cc(C(=O)NCCCN3CCN(CC)CC3)c3ccccc3n2)cc1	37*	2	0
CC(C)NC(=O)c1cnc(N2CCN(c3ccccn3)CC2)c2ccccc12	23	-3	2
OCc1nc2ccccc2n1CC(O)Cn1ccc2ccccc21 (stereo unspecified)	16	51*	37*
CCc1ccc(-c2nc(CN3CCC(C(=O)N4CCN(c5ccccc5)CC4)CC3)c(C)o2)cc1	35*	-11	5
SMILES	Prostate diff	FPRL1 ligand	FPR binder
COc1ccc(CCN2C(=O)C(O)=C(C(=O)c3ccco3)C2c2cccs2)cc1OC (stereo unspecified)	.	31*	82*
CCOC(=O)C1CCN(c2c(NCCCN3CCN(Cc4ccccc4)CC3)c(=O)c2=O)CC1	6	6	-6
Cc1noc(C)c1S(=O)(=O)N1CCC(C(=O)NC2CCCc3ccccc32)CC1 (stereo unspecified)	8	-8	-3
CS(=O)(=O)N(CC(=O)Nc1cccc(F)c1)Cc1ccccc1	11	3	1
CCN(C(=O)c1coc(=O)c2ccccc12)c1cc(OC)ccc1OC	4	-1	0
OCc1nc2ccccc2n1CCCOc1ccccc1	.	12	2
Cc1ccc2c(c1)NC(=O)C(CC(=O)NCCCN1CCCCC1)O2 (stereo unspecified)	11	2	-2
CC(=O)c1ccc(OCC(O)CN2CCN(Cc3ccccc3)CC2)cc1 (stereo unspecified)	3	7	2
CCOC(=O)C1=C(C)N=C2SC(CC)C(=O)N2C1c1ccc(OC(C)=O)c(OCC)c1 (stereo unspecified)	4	2	10
CCCCCNC(=O)CCn1c(=O)oc2ccccc21	7	0	0
COc1c(Cl)cc(-c2noc(C)c2C(=O)NC(C)C)cc1Cl	10	2	2
CCc1ccc(-c2nc(CN3CCC(C(=O)N4CCN(c5ccccn5)CC4)CC3)c(C)o2)cc1	3	7	0
CCOC(=O)C1CCN(CC(O)COc2ccc(C(C)=O)cc2)CC1 (stereo unspecified)	5	27	35*
CCN1CCCC1CNC(=O)c1nn(-c2ccc(C)cc2)c(=O)c2c1c1ccccc1n2C (stereo unspecified)	32*	-10	-14
Cn1nc(-c2ccc(Cl)cc2)c2cc(C(=O)NCCCN3CCCC3)sc21	62*	-1	1
CCOC(=O)C(CC)n1cnc2c(oc3ccccc32)c1=O (stereo unspecified)	2	5	10
CC1(C)CC(=O)C2=C(C1)N(Cc1ccco1)C(=O)C2(NC(=O)C1CCCCC1)C(F)(F)F (stereo unspecified)	14	-6	6
COc1ccc2c(CC(=O)Nc3ccc(OC)c(NS(=O)(=O)c4ccc(F)cc4)c3)coc2c1	9	-3	6
CC1CCCCC1NC(=O)Cn1ncc2ccccc21 (stereo unspecified)	2	-6	1
CN(C)c1nc(N(C)C)nc(N(C)C)n1	8	0	52*
CCOc1ccc(C2c3c(oc4ccccc4c3=O)C(=O)N2c2ccc(C)cn2)cc1OC (stereo unspecified)	4	4	21
Cc1ccc2c(c1)NC(=O)C(CC(=O)NCCCN1CCN(c3cc(Cl)ccc3C)CC1)O2 (stereo unspecified)	44*	-3	-5
CCN(CCNC(=O)C1CCCN(Cc2nc(-c3ccc(OC)cc3)oc2C)C1)c1ccccc1 (stereo unspecified)	10	3	3
CCN1C(=O)c2cccc3c(NC(=O)c4ccc(S(=O)(=O)N(C)C)cc4)ccc1c23	8	-4	-4
Cc1nnc(SCc2cc(=O)[nH]c(N3CCCCC3)n2)s1	7	0	-1
SMILES	Prostate diff	FPRL1 ligand	FPR binder
O=c1cc(N2CCc3ccccc3C2)[nH]c(=O)n1C1CCCCC1	62*	1	0
Cn1cc(C(=O)NCCN2CCN(c3ccccc3F)CC2)c2c3ccccc3n(C)c2c1=O	19	8	4
CCCCNC(=O)c1cc2c(-c3ccc(Cl)cc3)nn(C)c2s1	4	0	11
COc1ccccc1C1C(C(C)=O)=C(O)C(=O)N1CCc1ccccc1 (stereo unspecified)	6	-6	18
CCCCCOC(=O)Cn1c(=O)oc2ccccc21	3	23	31*
Cc1[nH]c(C(=O)N2CCCCC2)c(C)c1C(=O)NC1CCCCC1	4	-12	-2
COc1cc(NC(=O)c2cc(C)on2)cc(OC)c1OC	5	9	2
O=c1cc(N2CCC(Cc3ccccc3)CC2)[nH]c(=O)n1C1CCCCC1	18	2	-2
